PubChem BioAssay AID1159580 (chemical genetic matrix, 2015)
Hit rate of the full screen: of about 5,500 compounds, about 2,000 (36%) were called active. Not shown: some 18% with an inconclusive outcome. Some of the results follow. Values without a mark were called inactive. No stated cut-off is given here; in the data, active means normalized growth mostly below about 0.91 (no sharp cut-off); inconclusive means no clear call, values can overlap the other calls; inactive means mostly above about 0.92.

Assay: chemical genetic growth profiling, strain panel (AID 1159580);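 further: tested at 20 µM; growth read once vehicle control cultures reached saturation at 30 °C; 1 = growth at the plate median or of vehicle wells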
Details: S. cerevisiae deletion strains, growth OD
[1] = locus YAL021C, strain ccr4, stronger effect = lower value
[2] = locus YAL026C, strain drs2, stronger effect = lower value
[3] = locus YAL030W, strain snc1, stronger effect = lower value
[4] = locus YBL061C, strain skt5, stronger effect = lower value
[5] = locus YBR009C, strain hhf1, stronger effect = lower value
[6] = locus YBR023C, strain chs3, stronger effect = lower value
[7] = locus YBR171W, strain sec66, stronger effect = lower value
[8] = locus YBR231C, strain swc5, stronger effect = lower value
[9] = locus YBR279W, strain paf1, stronger effect = lower value
[10] = locus YCL011C, strain gbp2, stronger effect = lower value
[11] = locus YCL016C, strain dcc1, stronger effect = lower value
[12] = locus YCL069W, strain vba3, stronger effect = lower value
[13] = locus YCR088W, strain abp1, stronger effect = lower value
[14] = locus YDL005C, strain med2, stronger effect = lower value
[15] = locus YDL040C, strain nat1, stronger effect = lower value
[16] = locus YDR001C, strain nth1, stronger effect = lower value
[17] = locus YDR069C, strain doa4, stronger effect = lower value
[18] = locus YDR137W, strain rgp1, stronger effect = lower value
[19] = locus YDR159W, strain sac3, stronger effect = lower value
[20] = locus YDR297W, strain sur2, stronger effect = lower value
[21] = locus YDR334W, strain swr1, stronger effect = lower value
[22] = locus YDR335W, strain msn5, stronger effect = lower value
[23] = locus YDR392W, strain spt3, stronger effect = lower value
[24] = locus YEL003W, strain gim4, stronger effect = lower value
[25] = locus YEL037C, strain rad23, stronger effect = lower value
[26] = locus YEL061C, strain CIN8 (second series), stronger effect = lower value
[27] = locus YER015W, strain faa2, stronger effect = lower value
[28] = locus YER016W, strain bim1, stronger effect = lower value
[29] = locus YER111C, strain swi4, stronger effect = lower value
[30] = locus YER155C, strain BEM2 (second series), stronger effect = lower value
[31] = locus YFR010W, strain ubp6, stronger effect = lower value
[32] = locus YGL167C, strain pmr1, stronger effect = lower value
[33] = locus YGL173C, strain kem1, stronger effect = lower value
[34] = locus YGL227W, strain vid30, stronger effect = lower value
[35] = locus YGL240W, strain doc1, stronger effect = lower value
[36] = locus YGL253W, strain hxk2, stronger effect = lower value
[37] = locus YHR013C, strain ard1, stronger effect = lower value
[38] = locus YHR027C, strain rpn1, stronger effect = lower value
[39] = locus YHR142W, strain chs7, stronger effect = lower value
[40] = locus YJL092W, strain hpr5, stronger effect = lower value
[41] = locus YJL095W, strain BCK1 (second series), stronger effect = lower value
[42] = locus YJL115W, strain asf1, stronger effect = lower value
[43] = locus YJL129C, strain trk1, stronger effect = lower value
[44] = locus YJL154C, strain vps35, stronger effect = lower value
[45] = locus YJL164C, strain tpk1, stronger effect = lower value
[46] = locus YJL166W, strain qcr8, stronger effect = lower value
[47] = locus YJL187C, strain SWE1, stronger effect = lower value
[48] = locus YKL160W, strain elf1, stronger effect = lower value
[49] = locus YKR026C, strain gcn3, stronger effect = lower value
[50] = locus YKR091W, strain srl3, stronger effect = lower value
[51] = locus YLL001W, strain dnm1, stronger effect = lower value
[52] = locus YLL026W, stronger effect = lower value
[53] = locus YLL041C, strain sdh2, stronger effect = lower value
[54] = locus YLR027C, strain aat2, stronger effect = lower value
[55] = locus YLR221C, strain rsa3, stronger effect = lower value
[56] = locus YLR258W, strain gsy2, stronger effect = lower value
[57] = locus YLR262C, strain YPT6 (second series), stronger effect = lower value
[58] = locus YLR320W, strain mms22, stronger effect = lower value
[59] = locus YLR342W, strain FKS1, stronger effect = lower value
[60] = locus YLR357W, strain rsc2, stronger effect = lower value
[61] = locus YLR370C, strain arc18, stronger effect = lower value
[62] = locus YLR384C, strain iki3, stronger effect = lower value
[63] = locus YML120C, strain ndi1, stronger effect = lower value
[64] = locus YMR058W, strain fet3, stronger effect = lower value
[65] = locus YMR125W, strain sto1, stronger effect = lower value
[66] = locus YMR129W, stronger effect = lower value
[67] = locus YMR205C, strain PFK2, stronger effect = lower value
[68] = locus YMR231W, strain pep5, stronger effect = lower value
[69] = locus YNL071W, strain lat1, stronger effect = lower value
[70] = locus YNL209W, strain ssb2, stronger effect = lower value
[71] = locus YNL248C, strain rpa49, stronger effect = lower value
[72] = locus YNL322C, strain KRE1 (second series), stronger effect = lower value
[73] = locus YNR049C, strain mso1, stronger effect = lower value
[74] = locus YOR001W, strain rrp6, stronger effect = lower value
[75] = locus YOR070C, strain gyp1, stronger effect = lower value
[76] = locus YOR080W, strain dia2, stronger effect = lower value
[77] = locus YOR083W, strain WHI5, stronger effect = lower value
[78] = locus YOR106W, strain vam3, stronger effect = lower value
[79] = locus YOR265W, strain rbl2, stronger effect = lower value
[80] = locus YOR270C, strain vph1, stronger effect = lower value
[81] = locus YOR290C, strain snf2, stronger effect = lower value
[82] = locus YPL051W, strain arl3, stronger effect = lower value
[83] = locus YPL078C, strain atp4, stronger effect = lower value
[84] = locus YPL106C, strain sse1, stronger effect = lower value
[85] = locus YPL240C, strain hsp82, stronger effect = lower value

COc1ccc(-c2coc3cc(OC)cc(OC)c3c2=O)cc1
normalized growth [1]: 1 | normalized growth [2]: 0.985 | normalized growth [3]: 0.987 | normalized growth [4]: 0.972 | normalized growth [5]: 0.988 | normalized growth [6]: 0.97 | normalized growth [7]: 0.994 | normalized growth [8]: 0.989 | normalized growth [9]: 0.993 | normalized growth [10]: 0.979 | normalized growth [11]: 0.997 | normalized growth (locus YCL061C, strain MRC1, stronger effect = lower value): 0.989 | normalized growth [12]: 0.996 | normalized growth [13]: 0.991 | normalized growth [14]: 1 | normalized growth [15]: 0.987 | normalized growth [16]: 0.984 | normalized growth [17]: 1 | normalized growth [18]: 0.974 | normalized growth [19]: 0.987 | normalized growth (locus YDR195W, strain ref2): 1.04 | normalized growth [20]: 0.983 | normalized growth [21]: 1 | normalized growth [22]: 0.997 | normalized growth [23]: 0.843 | normalized growth [24]: 0.987 | normalized growth [25]: 0.988 | normalized growth [26]: 0.99 | normalized growth [27]: 0.99 | normalized growth [28]: 0.99 | normalized growth [29]: 0.991 | normalized growth [30]: 0.946 | normalized growth [31]: 1 | normalized growth [32]: 0.982 | normalized growth [33]: 0.98 | normalized growth [34]: 0.992 | normalized growth [35]: 0.982 | normalized growth [36]: 0.995 | normalized growth [37]: 0.96 | normalized growth [38]: 0.994 | normalized growth [39]: 0.93 | normalized growth [40]: 0.991 | normalized growth [41]: 1.01 | normalized growth [42]: 0.996 | normalized growth [43]: 0.969 | normalized growth [44]: 0.998 | normalized growth [45]: 0.981 | normalized growth [46]: 0.986 | normalized growth [47]: 0.988 | normalized growth [48]: 0.986 | normalized growth [49]: 0.988 | normalized growth [50]: 0.989 | normalized growth [51]: 0.976 | normalized growth [52]: 0.987 | normalized growth [53]: 0.991 | normalized growth [54]: 0.998 | normalized growth [55]: 0.978 | normalized growth [56]: 0.987 | normalized growth [57]: 0.968 | normalized growth [58]: 0.971 | normalized growth [59]: 0.994 | normalized growth [60]: 0.988 | normalized growth [61]: 0.992 | normalized growth [62]: 0.987 | normalized growth [63]: 0.989 | normalized growth [64]: 0.987 | normalized growth [65]: 1.01 | normalized growth [66]: 0.987 | normalized growth [67]: 0.959 | normalized growth [68]: 0.977 | normalized growth [69]: 0.988 | normalized growth [70]: 0.995 | normalized growth [71]: 0.999 | normalized growth [72]: 0.994 | normalized growth [73]: 1 | normalized growth [74]: 1.01 | normalized growth [75]: 1.01 | normalized growth [76]: 1 | normalized growth [77]: 0.984 | normalized growth [78]: 0.974 | normalized growth [79]: 0.984 | normalized growth [80]: 0.885 | normalized growth [81]: 0.948 | normalized growth [82]: 0.972 | normalized growth [83]: 0.975 | normalized growth [84]: 0.964 | normalized growth [85]: 0.984

COc1cc(OC)c2c(=O)c(-c3ccccc3)coc2c1
normalized growth [1]: 0.991 | normalized growth [2]: 0.895 (active) | normalized growth [3]: 0.991 | normalized growth [4]: 0.958 | normalized growth [5]: 0.928 | normalized growth [6]: 0.915 | normalized growth [7]: 1.01 | normalized growth [8]: 0.951 | normalized growth [9]: 0.953 | normalized growth [10]: 0.936 | normalized growth [11]: 0.965 | normalized growth [12]: 0.982 | normalized growth [13]: 0.993 | normalized growth [14]: 1.04 | normalized growth [15]: 0.99 | normalized growth [16]: 0.994 | normalized growth [17]: 1.02 | normalized growth [18]: 0.911 | normalized growth [19]: 0.963 | normalized growth (locus YDR195W, strain ref2): 1.22 [resistant] (active) | normalized growth [20]: 0.995 | normalized growth [21]: 1 | normalized growth [22]: 0.98 | normalized growth [23]: 0.637 (active) | normalized growth [24]: 0.967 | normalized growth [25]: 0.998 | normalized growth [26]: 1 | normalized growth [27]: 0.956 | normalized growth [28]: 1 | normalized growth [29]: 1.02 | normalized growth [30]: 0.596 (active) | normalized growth [31]: 1.01 | normalized growth [32]: 0.985 | normalized growth [33]: 0.985 | normalized growth [34]: 1 | normalized growth [35]: 0.835 (active) | normalized growth [36]: 0.935 | normalized growth [37]: 0.974 | normalized growth [38]: 1 | normalized growth [39]: 0.824 (active) | normalized growth [40]: 0.994 | normalized growth [41]: 0.979 | normalized growth [42]: 1 | normalized growth [43]: 0.964 | normalized growth [44]: 1 | normalized growth [45]: 0.935 | normalized growth [46]: 0.934 | normalized growth [47]: 0.997 | normalized growth [48]: 0.93 | normalized growth [49]: 0.99 | normalized growth [50]: 0.996 | normalized growth [51]: 0.941 | normalized growth [52]: 0.99 | normalized growth [53]: 0.991 | normalized growth [54]: 0.947 | normalized growth [55]: 0.947 | normalized growth [56]: 0.925 | normalized growth [57]: 0.91 | normalized growth [58]: 0.87 (active) | normalized growth [59]: 0.911 | normalized growth [60]: 1.03 | normalized growth [61]: 0.939 | normalized growth [62]: 1 | normalized growth [63]: 0.946 | normalized growth [64]: 0.978 | normalized growth [65]: 0.971 | normalized growth [66]: 0.999 | normalized growth [67]: 0.954 | normalized growth [68]: 0.994 | normalized growth [69]: 0.807 (active) | normalized growth [70]: 0.984 | normalized growth [71]: 0.995 | normalized growth [72]: 0.972 | normalized growth [73]: 1.01 | normalized growth [74]: 0.96 | normalized growth [75]: 0.976 | normalized growth [76]: 1.01 | normalized growth [77]: 0.902 | normalized growth [78]: 0.89 | normalized growth [79]: 1 | normalized growth [80]: 0.767 (active) | normalized growth [81]: 0.893 | normalized growth [82]: 0.936 | normalized growth [83]: 0.933 | normalized growth [84]: 1.01 | normalized growth [85]: 0.986
